# Values without a mark were called inactive.
# System: MCF10A
# Test: perturbation Mahalanobis distance of morphological profile vs DMSO controls (Mahalanobis distance (SD units)); higher = stronger morphological change, active = 7 or more
# Conditions: 72 h
# Procedure: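 MCF10A cells were seeded onto drugs dispensed acoustically into 384-well plates, using one dose per drug chosen from its human peak plasma concentration, and incubated for 72 h at 37 °C. Cells were stained for DNA, tubulin and mitochondria and imaged; 78 CellProfiler features were extracted, plate-normalised and compared with DMSO wells.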
# [1] = screen batch: Batch1_Mahalanobis_Distance
# [2] = screen batch: Batch2_Mahalanobis_Distance
Structure (SMILES),perturbation Mahalanobis distance [1],perturbation Mahalanobis distance [2]
CO[C@H]1/C=C/O[C@@]2(C)Oc3c(C)c(O)c4c(c3C2=O)C2=NC3(CCN(CC(C)C)CC3)NC2=C(NC(=O)/C(C)=C\C=C\[C@H](C)[C@H](O)[C@@H](C)[C@@H](O)[C@@H](C)[C@H](OC(C)=O)[C@@H]1C)C4=O [Rifabutin] (0.89 µM),6.13,3.99
CN1CCN(CCCN2c3ccccc3Sc3ccc(C(F)(F)F)cc32)CC1 [Trifluoperazine] (0.12 µM),1.97,3.67
Cc1ncc([N+](=O)[O-])n1CCO [Metronidazole] (58.4 µM),3.04,2.36
NNc1nncc2ccccc12 [Hydralazine] (15.6 µM),4.07,3.91
CCCc1nc(C(C)(C)O)c(C(=O)O)n1Cc1ccc(-c2ccccc2-c2nn[nH]n2)cc1 [Olmesartan] (10 µM),2.22,2.24
NC(N)=NC(=O)c1nc(Cl)c(N)nc1N [Amiloride] (1.1 µM),5.52,3.78
CN[C@H]1CC[C@@H](c2ccc(Cl)c(Cl)c2)c2ccccc21 [Sertraline] (3.3 µM),2.81,4.31
O=C1CN(/N=C/c2ccc(-c3ccc([N+](=O)[O-])cc3)o2)C(=O)N1 [Dantrolene] (23.9 µM),2.62,3.85
COc1cc(C(=O)NS(=O)(=O)c2ccccc2C)ccc1Cc1cn(C)c2ccc(NC(=O)OC3CCCC3)cc12 [Zafirlukast] (0.26 µM),2.19,1.99
CCCc1cc(=O)[nH]c(=S)[nH]1 [Propylthiouracil] (90 µM),2.49,2.52
CC1(C)O[C@@H]2[C@@H](CO[C@@]3(COS(N)(=O)=O)OC(C)(C)O[C@@H]23)O1 [Topiramate] (76.6 µM),2.96,3.08
CN1C[C@H]2c3ccccc3Oc3ccc(Cl)cc3[C@@H]2C1 [Asenapine] (0.07 µM),2.56,2.47
CCN(CC)C(=O)N1CCN(C)CC1 [Diethylcarbamazine] (6.3 µM),2.96,2.16
CCN(CC)CCCC(C)Nc1ccnc2cc(Cl)ccc12 (centres undefined) [Chloroquine] (4.7 µM),2.4,2.82
CCC(CC)O[C@@H]1C=C(C(=O)O)C[C@H](N)[C@H]1NC(C)=O [Oseltamivir Acid] (6.45 µM),2.37,3.03
COC(=O)Nc1nc2ccc(C(=O)c3ccccc3)cc2[nH]1 [Mebendazole] (1.7 µM),5.89,3.69
c1ccc(CC2=NCCN2)cc1 [Tolazoline] (25 µM),2.21,2.33
CCC1(c2ccccc2)NC(=O)N(C)C1=O (centres undefined) [Mephenytoin] (343.8 µM),3.16,3.69
CCCN[C@H]1CCc2nc(N)sc2C1 [Pramipexole] (0.15 µM),2.79,2.65

Structure (SMILES),perturbation Mahalanobis distance [1],perturbation Mahalanobis distance [2]
CCCCN1C[C@H](O)[C@@H](O)[C@H](O)[C@H]1CO [Miglustat] (92.6 µM),2.56,3.14
O=C1[C@H](CC[C@H](O)c2ccc(F)cc2)[C@@H](c2ccc(O)cc2)N1c1ccc(F)cc1 [Ezetimibe] (0.87 µM),3.59,2.59
C1CNCCN1 [Piperazine Hexahydrate] (5.8 µM),2.12,2.76
Cn1nnc2c(C(N)=O)ncn2c1=O [Temozolomide] (70.6 µM),3.51,2.12
CN(Cc1cnc2nc(N)nc(N)c2n1)c1ccc(C(=O)N[C@@H](CCC(=O)O)C(=O)O)cc1 [Methotrexate] (0.44 µM),9.23 (active),17.5 (active)
O=c1[nH]cc(F)c(=O)[nH]1 [5-Fluorouracil] (2.5 µM),7.34 (active),16.5 (active)
C[C@H](N[C@@H](CCc1ccccc1)C(=O)O)C(=O)N1CCC[C@H]1C(=O)O [Enalaprilat] (0.67 µM),3.78,2.89
CO[C@H]1CC2CC[C@@H](C)[C@@](O)(O2)C(=O)C(=O)N2CCCC[C@H]2C(=O)O[C@H]([C@H](C)C[C@@H]2CC[C@@H](OCCO)[C@H](OC)C2)CC(=O)[C@H](C)/C=C(\C)[C@@H](O)[C@@H](OC)C(=O)[C@H](C)C[C@H](C)/C=C/C=C/C=C/1C [Everolimus] (0.95 µM),5.37,9.89 (active)
NS(=O)(=O)c1cc(Cl)c(Cl)c(S(N)(=O)=O)c1 [Dichlorphenamide] (214.8 µM),2.6,4.41
COc1ccc2c3c1O[C@H]1C[C@@H](O)C=C[C@@]31CCN(C)C2 [Galantamine] (20 µM),2.14,2.43
C#C[C@]1(O)CC[C@H]2[C@@H]3CCc4cc(O)ccc4[C@H]3CC[C@@]21C [Ethinyl Estradiol] (23 µM),5.9,3.63
Cc1ccccc1C(=O)Nc1ccc(C(=O)N2CCC[C@@H](O)c3cc(Cl)ccc32)c(C)c1 [Tolvaptan] (11.1 µM),2.12,6.06
C[C@@H]1O[C@@]2(CS1)CN1CCC2CC1 [Cevimeline] (1.5 µM),3.07,3.45
Nc1ccn([C@@H]2O[C@H](CO)[C@@H](O)[C@@H]2O)c(=O)n1 [Cytarabine] (10.3 µM),12.2 (active),17.9 (active)
Nc1nc(=O)c2ncn(COC(CO)CO)c2[nH]1 [Ganciclovir] (98 µM),3.22,3.75
N=c1nc(N2CCCCC2)cc(N)n1O [Minoxidil] (6 µM),6.53,2.8
N[C@@H](CC(=O)N1CCn2c(nnc2C(F)(F)F)C1)Cc1cc(F)c(F)cc1F [Sitagliptin] (4.8 µM),2.76,2.49
CC(C)C(=O)Nc1ccc([N+](=O)[O-])c(C(F)(F)F)c1 [Flutamide] (27.2 µM),4.39,6.63
